Bioassay records deposited in PubChem by Sanford-Burnham Center for Chemical Genomics.
In the library only some 28% were active in any assay of this set; here they are far more common.
Mac1 fbg enh = enhancers of human CD11b/CD18 binding to fibrinogen. hit rate 0.07% among 93,000. activation, % at 10 µM. P05107+P11215. K562 CD11b/CD18 adhesion to fibrinogen, ATPlite luminescence;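 active means 10 µM primary screen giving 50% or more activity, confirmed by 40% or more on retest at that dose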
Target sequence (P05107 whole entry, looked up, other chains not shown): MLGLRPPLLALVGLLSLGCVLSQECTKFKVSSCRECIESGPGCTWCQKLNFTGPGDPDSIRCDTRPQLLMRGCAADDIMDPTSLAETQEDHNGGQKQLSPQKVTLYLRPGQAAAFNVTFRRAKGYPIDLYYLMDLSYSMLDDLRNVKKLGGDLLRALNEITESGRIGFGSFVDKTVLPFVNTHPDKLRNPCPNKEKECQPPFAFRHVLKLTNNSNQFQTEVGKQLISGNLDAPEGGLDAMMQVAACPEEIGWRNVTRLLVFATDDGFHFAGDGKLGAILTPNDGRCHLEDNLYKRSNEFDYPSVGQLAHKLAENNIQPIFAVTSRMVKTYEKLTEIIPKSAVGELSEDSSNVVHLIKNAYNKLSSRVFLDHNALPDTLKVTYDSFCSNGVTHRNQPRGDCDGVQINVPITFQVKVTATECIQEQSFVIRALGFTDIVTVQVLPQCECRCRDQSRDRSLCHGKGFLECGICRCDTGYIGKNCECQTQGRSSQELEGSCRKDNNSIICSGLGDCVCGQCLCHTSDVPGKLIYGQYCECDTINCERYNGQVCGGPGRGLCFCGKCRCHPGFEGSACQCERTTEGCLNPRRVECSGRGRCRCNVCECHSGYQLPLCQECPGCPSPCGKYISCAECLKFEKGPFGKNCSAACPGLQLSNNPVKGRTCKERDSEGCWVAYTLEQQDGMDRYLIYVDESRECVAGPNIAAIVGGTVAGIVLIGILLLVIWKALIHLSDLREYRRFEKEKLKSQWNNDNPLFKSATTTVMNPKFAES
CYP2C19 act = activators of human cytochrome P450 2C19; P33261; AID 1025; activation factor at 5 µM; 96,000 tested, under 10 active; recombinant CYP2C19, luciferin-H EGE luminescence; stronger effect = higher value; 0 = fully inhibited enzyme, 1 = untreated enzyme;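 active means activation factor of at least 2 at 5 µM in the primary screen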;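 further: 0 = wells with 2.5 mM tranylcypromine and 1 = vehicle-only wells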
CYP2C19 inh = inhibitors of human CYP2C19; P33261; CYP2C19 Supersomes, luciferin-H EGE luminescence, 30 min; inhibition, % at 5 µM; hit rate 21% among 96,000; AID 778;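 active means CYP2C19 inhibition above a set limit at 5 µM in the primary screen, cut at about 50% in these data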;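 further: plate controls were negative control wells for no effect and 2.5 mM tranylcypromine positive control for full effect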
CYP2C9 inhib = human CYP2C9 inhibition. P11712. CYP2C9 Supersomes, luciferin-H conversion, luminescence. inhibition, % at 5 µM. hit rate 20% among 96,000. AID 777;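 active means blocking of liver enzyme CYP2C9 beyond about 50% at 5 µM, limit read from the data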
CYP2C9 act = activators of human CYP2C9; P11712; recombinant CYP2C9, luciferin-H conversion, luminescence; stronger effect = higher value; factor 1 = untreated enzyme, 0 = blocked; activation factor at 5 µM; hit rate 1.4% among 96,000; AID 1024;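 active means activation factor of 2 or more for CYP2C9 at a 5 µM dose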;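 further: 0 = sulfaphenazole-blocked wells and 1 = vehicle-only wells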
Mac1 fbg inh = blocks human CD11b/CD18 adhesion to fibrinogen | K562 CD11b/CD18 adhesion to fibrinogen, ATPlite luminescence; Mn2+ added to activate the integrin | AID 1497 | hit rate 0.54% among 93,000 | P05107+P11215 | inhibition, % at 10 µM;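 active means primary inhibition of 50% or more at 10 µM, then 40% or more on retest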
* hit, by the source's call; . = not tested or not shown.

SMILES | Mac1 fbg enh | CYP2C19 act | CYP2C19 inh | CYP2C9 inhib | CYP2C9 act | Mac1 fbg inh
O=C1OCCC1Sc1nnc(-c2ccccc2)o1 (stereo not drawn) | -1.2 | 0.6 | 39.2 | 2.1 | 1 | -4.6
Cc1cc(C)n2nc(C(=O)N/N=C/c3c4ccccc4cc4ccccc34)nc2n1 | 1.8 | . | . | . | . | 7.7
COc1ccc(CCNC(=O)C2CCN(S(=O)(=O)N3CCCCC3)CC2)cc1OC | 0.1 | 1 | 1.3 | 13.3 | 0.9 | -5.1
COc1ccc(CC(=O)Nc2cccc(-c3nnc(-c4ccccc4)o3)c2)cc1OC | 6.6 | 0.2 | 85.0* | 77.8* | 0.2 | 41.6
COc1cc(S(=O)(=O)N2CCN(C(=O)c3ccccc3F)CC2)c(OC)cc1NC(C)=O | -0.5 | 1 | 4.6 | 23.1 | 0.8 | -5.9
O=C(c1ccccc1Oc1nnnn1-c1ccccc1)N1CCOCC1 | 1.8 | 1.1 | -5.2 | -9.2 | 1.1 | -24.6
COC(=O)c1ccc(CSc2nc3c(cnn3-c3ccc(Cl)cc3)c(=O)[nH]2)o1 | 37.3 | 0.1 | 90.0* | 75.9* | 0.2 | -6.0
CC1CCCCN1C(=O)COC(=O)c1n[nH]c2ccccc12 (stereo not drawn) | -0.9 | 0.7 | 31.1 | 8.2 | 0.9 | -16.7
CC(C)[C@H](NC(=O)CCn1nnc2ccccc2c1=O)C(=O)O | -0.2 | 1 | -1.9 | -6.1 | 1.1 | -2.8
O=C(c1ccc(C#CC2(O)CCCCC2)cc1)N1CCN(C(c2ccccc2)c2ccccc2)CC1 | 47.8 | 0.6 | 38.7 | 68.0* | 0.3 | -20.8
CC(C)CNS(=O)(=O)c1ccc(CCC(=O)Nc2ccc3c(c2)OCCO3)cc1 | 6.0 | 0.6 | 38.7 | 58.0* | 0.4 | -4.0
CN1CCN(C(=O)CN(CCc2ccccc2)S(C)(=O)=O)CC1 | -0.5 | 0.6 | 39.9 | 1.7 | 1 | -27.1
COc1ccccc1N1CCN(/N=C/C=C\c2ccco2)CC1 | 13.0 | 0.8 | 18.5 | 0.6 | 1 | 24.8
COc1ccc2c(c1OC)C(=O)N1N=C(c3ccc(Cl)cc3)CC21 (stereo not drawn) | -1.4 | . | . | . | . | 2.3
COc1ccc(C2C(C#N)=C(/N=C/N3CCN(C)CC3)OC3=C2C(=O)CC(C)(C)C3)cc1OC (stereo not drawn) | 0.3 | 0.7 | 31.0 | 33.3 | 0.7 | -9.3
O=C(NCCCN=C1NS(=O)(=O)c2ccccc21)c1ccc(S(=O)(=O)N2CCCCC2)cc1 | -2.7 | 0.8 | 18.9 | 53.5* | 0.5 | 11.3
COc1ccc(C(=O)NC(=S)NCc2ccco2)cc1OC | -2.1 | 0.5 | 53.9* | 69.5* | 0.3 | -42.3
C(=N\N1CCN(C2c3ccccc3-c3ccccc32)CC1)/c1ccncc1 | 4.3 | 0.7 | 34.4 | 36.1 | 0.6 | 2.0
CCOC(=O)CCSc1nc(C)c2ccccc2n1 | -4.8 | 0.8 | 20.5 | -41.2 | 1.4 | -17.3
COc1cccc(-c2cc(C(F)(F)F)nc(N3CCCCC3)n2)c1 | . | 1.1 | -7.6 | 10.6 | 0.9 | .
Cc1sc(NC(=O)c2ccco2)c(CN2CCN(c3ccc(F)cc3)CC2)c1C | 1.5 | 0.5 | 54.7* | 48.1 | 0.5 | -49.4
Cc1ccc(C(C(=O)NC2CCCC2)N2CCc3ccccc32)cc1 (stereo not drawn) | -1.2 | 0.9 | 5.2 | 12.8 | 0.9 | 12.4
CC(C)OC(=O)C1C(=O)CC(C)(O)C(C(=O)OC(C)C)C1c1cccc(O)c1 (stereo not drawn) | 0.6 | 0.5 | 49.7 | 22.4 | 0.8 | -17.1
O=C(OCn1ncc(Br)c(Br)c1=O)c1ccc(F)cc1 | -2.8 | 0.1 | 88.7* | 28.1 | 0.7 | 1.6
Cc1cc(NS(=O)(=O)c2ccc(NC(=O)c3ccoc3C)cc2)nc(C)n1 | 2.7 | 0.9 | 5.2 | 23.5 | 0.8 | 1.3
SMILES | Mac1 fbg enh | CYP2C19 act | CYP2C19 inh | CYP2C9 inhib | CYP2C9 act | Mac1 fbg inh
Cc1ccc(CNC(=O)CSc2nc(C)cc(C)c2C#N)cc1 | 2.1 | 0.4 | 56.8* | -39.8 | 1.4 | -1.5
CC1CC(C)CN(C(=O)COc2ccc(-c3nnco3)cc2)C1 (stereo not drawn) | -3.9 | 0.5 | 50.5* | 24.4 | 0.8 | -18.7
CCCOc1cc(CC(=O)NCc2ccco2)ccc1OC | -3.3 | 0.3 | 70.8* | 62.9* | 0.4 | -28.9
Cc1ccc(N(CC(=O)NC2CCCCCC2)S(=O)(=O)c2c(C)nn(C)c2C)cc1 | -0.9 | 0.6 | 41.6 | 34.8 | 0.7 | -5.5
COc1ccc(C2CC(c3ccc(OC)cc3)n3nc(NC(=O)c4ccco4)nc3N2)cc1 (stereo not drawn) | 0.9 | 0.9 | 8.8 | 11.4 | 0.9 | -9.6
CCOC(=O)/C(N=Nc1c(Br)cc(Br)cc1Br)=C(\C)O | -2.9 | 0.8 | 17.7 | 22.2 | 0.8 | 12.3
O=C1C2C(c3ccccc3)C=CC(c3ccccc3)C2C(=O)N1C1CCCCC1 (stereo not drawn) | 1.6 | 1.2 | -18.4 | 80.0* | 0.2 | 7.2
Cc1c(C#N)c2ccccc2n1CC(=O)N1CCCc2ccccc21 | 1.6 | 0.7 | 32.2 | 91.9* | 0.1 | -2.2
COc1ccc2cc(CN(CC3CCCO3)S(=O)(=O)c3ccccc3)c(=O)[nH]c2c1 (stereo not drawn) | -2.9 | 1.2 | -16.7 | 85.6* | 0.1 | 10.1
Cc1ccc(-c2nc3cccnc3o2)cc1NC(=O)COc1ccc(Cl)cc1C | 6.3 | 0.7 | 26.0 | 63.8* | 0.4 | 27.8
COCCN1C(=O)C(=O)/C(=C(/O)c2ccc(S(=O)(=O)N3CCOCC3)cc2)C1c1ccc(C(C)C)cc1 (stereo not drawn) | -5.7 | 1.1 | -13.8 | -3.2 | 1 | 5.3
Cc1ccc(-c2n[nH]c(=S)n2/N=C/C=C\c2ccccc2[N+](=O)[O-])cc1 | -1.6 | 0.7 | 28.2 | 44.7 | 0.6 | 1.5
COc1ccc(NC(=O)CSc2nnc(C)n2Cc2ccccc2)cc1 | . | 0.7 | 30.5 | 8.2 | 0.9 | .
Cc1ccccc1N(CC(=O)N/N=C/c1ccc(F)cc1)C(=O)c1ccccc1 | -6.6 | 0.2 | 80.3* | 94.6* | 0.1 | 3.8
COc1ccc(-c2onc(C)c2-c2ccc(C(=O)OC(C)C)o2)c(O)c1 | -0.6 | 0 | 98.4* | 98.2* | 0 | -1.8
Cc1nnc(SCCn2c(N3CCN(Cc4ccccc4)CC3)nc3c2c(=O)[nH]c(=O)n3C)s1 | -0.9 | 0.3 | 71.1* | 59.2* | 0.4 | 0.0
COc1cc(C)ccc1NC(=O)c1ccc(S(=O)(=O)N2CCOCC2)cc1 | . | 1.1 | -5.6 | -189.1 | 2.9* | .
Cc1ccc(-c2nnc(Nc3ccc4c(c3)OCO4)c3ccccc23)cc1S(=O)(=O)NC(C)C | 31.0 | . | . | . | . | 8.7
O=C(c1ccncc1)N(Cc1ccco1)Cc1cc2ccccc2[nH]c1=O | 0.1 | 0 | 99.4* | 92.9* | 0.1 | -1.7
Clc1ccc(-c2noc(CSc3nnc(-c4ccncc4)n3-c3ccccc3)n2)cc1 | -5.8 | 0.3 | 66.5* | 72.5* | 0.3 | 63.3
O=C(c1ccc(N2CCOCC2)nc1)N1CCCCC1 | 2.5 | 0.9 | 11.7 | -10.7 | 1.1 | -8.3
CCc1cccc(C)c1NC(=O)C1=C(C(=O)O)CCCC1 | -0.9 | 0.9 | 6.5 | -15.0 | 1.1 | -5.6
CCOCCCNC(=O)c1c(-c2ccccc2)noc1C | -0.6 | 0.9 | 14.0 | -19.6 | 1.2 | 3.7
CC(C)(C)C1CCC(OC(=O)c2ccncc2)CC1 (stereo not drawn) | 0.2 | 0 | 98.8* | 94.2* | 0.1 | -13.1
c1ccc(Oc2ccc(-c3ccnc4nc(N5CCN(c6ccccc6)CC5)nn34)cc2)cc1 | . | 0.8 | 19.3 | 58.7* | 0.4 | .
Cc1cc(C(=O)NCc2cccnc2)n(-c2ccccc2)n1 | 11.0 | 0.4 | 59.7* | 19.7 | 0.8 | -5.9
